Laboratory results as given in PubChem BioAssay AID488802 (Broad Institute, 2010).
Results with a measured potency or affinity are listed apart. The source made the active and inactive calls. How the calls were made is not given here.

Assay: single-agent growth inhibition of C. albicans, dose response, counter-screen for antifungal drug resistance project, C. albicans CaCi-2, dry powder (AID 488802)
Details: C. albicans CaCi-2 (fluconazole-resistant clinical isolate) growth, no fluconazole, Alamar Blue, 48 h; series mostly up to 26 µM; activity change, negative = inhibition: at the top concentration

| SMILES | activity change, negative = inhibition |
| --- | --- |
| COC(=O)Cn1nc(-c2ccccc2)c2cc(Cl)ccc21 | 4.23% (inactive) |
| O=C(c1csc2ccccc12)N1CCN(c2ccnc3cc(Cl)ccc23)CC1 | 3.03% (inactive) |
| O=C(Cn1c2ccccc2c2nc3n(c(=O)c21)CCCS3)c1ccc(F)cc1 | 6.11% (inactive) |
| O=S(=O)(c1ccc(Cl)cc1)N1CCN(c2ccnc3cc(Cl)ccc23)CC1 | -32.2% (inactive) |
| COC(=O)Cn1nc(-c2ccc(Cl)cc2)c2ccccc21 | -11.2% (inactive) |
| COc1ccc2c(c1)c1nc3n(c(=O)c1n2CC(=O)N1CCC(Cc2ccccc2)CC1)CCS3 | 7.8% (inactive) |
| CCOC(=O)c1c2ccccc2nn1Cc1ccc(Cl)cc1 | -15.6% (inactive) |
| COC(=O)Cn1nc(C)c2ccccc21 | 11% (inactive) |
| O=C(c1cccs1)N1CCN(c2ccnc3cc(Cl)ccc23)CC1 | -9.52% [at 12 µM] (inactive) |
| O=C(Nc1ccc(C(F)(F)F)cc1)N1CCN(c2ccnc3cc(Cl)ccc23)CC1 | -34.5% (inactive) |
| O=C(Cn1nc(-c2ccccc2)c2ccccc21)NCc1ccc(Cl)cc1 | -10.8% (inactive) |
| COc1ccc(OC)c2c(C)cc(N3CCN(C(=O)c4ccc(Cl)cc4)CC3)nc12 | -9.23% (inactive) |
| CC1CCN(C(=O)Cn2c3ccc(F)cc3c3nc4n(c(=O)c32)CCCS4)CC1 | 0.966% (inactive) |
| CCCNC(=O)Cn1nc(-c2ccccc2)c2ccccc21 | 7.83% (inactive) |
| O=C(c1ccc(Cl)cc1)N1CCN(c2ccc(Cl)cc2)CC1 | -1.08% (inactive) |
| CCCCNC(=O)N1CCN(c2ccnc3cc(Cl)ccc23)CC1 | -7.56% (inactive) |
| O=C(O)c1nn(Cc2ccc(Cl)cc2)c2ccccc12 | -23.6% (inactive) |
| CCOC(=O)c1nn(Cc2ccc(Cl)cc2)c2ccccc12 | -15.9% (inactive) |

| SMILES | activity change, negative = inhibition |
| --- | --- |
| O=C(Cn1c2ccccc2c2nc3n(c(=O)c21)CCS3)NCCc1ccc(Cl)cc1 | 19.3% (inactive) |
| CCN(CC)C(=O)Cn1c2ccccc2c2nc3n(c(=O)c21)CCS3 | 5.76% (inactive) |
| COc1ccc2c(c1)c1nc3n(c(=O)c1n2CC(=O)N1CCC(C)CC1)CCS3 | 13.5% [at 2.6 µM] (inactive) |
| COC(=O)Cn1nc(-c2ccccc2)c2ccccc21 | -40.4% (inactive) |
| O=C(Cn1nc(-c2ccccc2)c2cc(Cl)ccc21)N1CCOCC1 | 14.3% (inactive) |
| O=C(c1ccccc1)N1CCN(c2ccnc3cc(Cl)ccc23)CC1 | -30.1% (inactive) |
| c1ccc(-c2n[nH]c3ccccc23)cc1 | 18.7% (inactive) |
| O=C(C1CC1)N1CCN(c2ccnc3cc(Cl)ccc23)CC1 | -23.3% (inactive) |
| CNC(=O)Cn1nc(-c2ccccc2)c2ccccc21 | -11.6% (inactive) |
| COC(=O)Cn1nc(-c2ccc(C)cc2)c2ccccc21 | -30.7% (inactive) |
| O=C(c1ccc(Cl)cc1)N1CCN(c2ccccn2)CC1 | -37.2% (inactive) |
| O=C(Cn1nc(C(=O)N2CCCCC2)c2ccccc21)N1CCOCC1 | 28.7% (inactive) |
| O=C(O)c1c2ccccc2nn1Cc1ccc(Cl)cc1 | -17.9% (inactive) |
| O=C(Cn1c2ccccc2c2nc3n(c(=O)c21)CCS3)N1CCCC1 | 9.78% (inactive) |
| O=C(c1ccc(Cl)cc1)N1CCN(c2cc(C(F)(F)F)nc3ccccc23)CC1 | -13.8% (inactive) |
| O=c1c2[nH]c3ccccc3c2nc2n1CCS2 | -34.9% (inactive) |
| O=C(Cn1nc(-c2ccccc2)c2ccccc21)N1CCc2ccccc2C1 | -15.2% (inactive) |
